Bioassay records from PubChem BioAssay.
DAX1 inh-1: inhibitors of DAX1 repression of SF-1 activated StAR promoter | AID 652010 | HEK293T StAR-luciferase reporter, SF-1/DAX-1 repression relief | 370,000 tested, 1.1% active | inhibition, % at 6.8 µM;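 active = inhibition above the mean over all tested compounds plus 3 SD, cut at about 3.6% in these data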;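 note: 0% = DAX-1 cells with DMSO and 100% = cells lacking DAX-1 with DMSO; higher inhibition means more luminescence from relief of DAX-1 repression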
DAX1 inh-2: inhibits human nuclear receptor DAX1. P51843. HEK293 Gal4-DAX1 luciferase reporter, luminescence. inhibition, % at 6.75 µM. 340,000 tested, 0.99% active;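 active = inhibition above the mean over all tested compounds plus 3 SD, cut at about 4.2% in these data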;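 note: 0% = DAX1-transfected cells with DMSO and 100% = empty-vector control cells with DMSO; inhibition shows as a rise in luminescence from relieved DAX1 repression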
Target sequence (P51843 207-470 limits assumed): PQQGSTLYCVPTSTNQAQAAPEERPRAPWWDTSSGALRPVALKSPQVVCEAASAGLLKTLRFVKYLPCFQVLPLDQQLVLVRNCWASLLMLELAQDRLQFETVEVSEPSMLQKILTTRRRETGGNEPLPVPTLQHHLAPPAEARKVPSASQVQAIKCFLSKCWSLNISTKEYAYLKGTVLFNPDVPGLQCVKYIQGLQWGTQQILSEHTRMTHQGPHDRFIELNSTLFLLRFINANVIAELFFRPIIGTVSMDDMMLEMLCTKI
hcDAF12 agonist: H. contortus DAF-12 activation, primary screen; activation, % at 6.8 µM; 370,000 tested, 1.4% active; HEK293 hcDAF-12 lit1-tk-luc reporter, luminescence; 0% DMSO, 100% Δ7-dafachronic acid;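 active = activation above the mean of all tested compounds plus 3 SD, cut at about 5.5% in these data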;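 note: 100% = response to 3 µM Δ7-dafachronic acid high control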
hgDAF12 agonist: activates the H. glycines DAF-12 receptor ligand-binding domain; 370,000 tested, 1.8% active; HEK293 GAL4-hgDAF12 UAS-luciferase reporter, agonist luminescence; normalized to butyrate control; activation, % at 6.8 µM;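 active = activation above a cutoff set at the mean of all screened compounds plus 3 SD, cut at about 10% in these data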;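 note: 0% = DMSO wells and 100% = sodium butyrate wells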
AHR act: activates the human aryl hydrocarbon receptor. P35869. AID 2796. 320,000 tested, 2.5% active. activation, % at 5 µM. AHR-responsive luciferase reporter cells, luminescence; in the data active = activation above about 47%;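 note: 0% = vehicle wells and 100% = reference agonist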
ssDAF12 agonist: S. stercoralis DAF-12 activation, primary screen. AID 652126. 370,000 tested, 1% active. activation, % at 6.8 µM. HEK293 ssDAF-12/GRIP1 lit1-tk-luc reporter, luminescence; % of 3 µM dafachronic acid response;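 active = activation above the mean over all tested compounds plus 3 SD, cut at about 0.9% in these data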;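 note: 0% = DMSO-only wells and 100% = 3 µM delta7-dafachronic acid wells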
LXRb hcDAF ctr: LXR-beta agonism as hcDAF-12 counter-screen; 3,400 tested, under 10 active; activation, % at 6.8 µM; shares compounds with hcDAF12 agonist; HEK293 Gal4-LXR tk-luc reporter, luminescence, 24 h; normalized: DMSO 0%, positive control 100%;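 active = mean percent activation of the reporter above a cutoff set as the average over tested compounds plus their standard deviation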
Target sequence (P55055 whole entry, looked up, the tested form may be a part): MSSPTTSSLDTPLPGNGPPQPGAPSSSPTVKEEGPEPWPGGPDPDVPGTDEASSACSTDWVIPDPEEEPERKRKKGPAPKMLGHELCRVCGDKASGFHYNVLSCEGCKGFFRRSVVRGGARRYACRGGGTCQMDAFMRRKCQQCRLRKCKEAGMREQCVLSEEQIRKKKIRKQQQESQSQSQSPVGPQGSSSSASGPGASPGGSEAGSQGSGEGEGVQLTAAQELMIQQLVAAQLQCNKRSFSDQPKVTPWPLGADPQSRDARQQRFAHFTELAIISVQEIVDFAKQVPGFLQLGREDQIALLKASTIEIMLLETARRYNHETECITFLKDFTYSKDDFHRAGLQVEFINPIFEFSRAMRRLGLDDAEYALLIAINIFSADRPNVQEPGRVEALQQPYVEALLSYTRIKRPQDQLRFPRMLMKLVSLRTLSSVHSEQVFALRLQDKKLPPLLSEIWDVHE
hcDAF12 conf: hcDAF-12 agonism, confirmation assay | shares compounds with hcDAF12 agonist | HEK293 hcDAF-12 lit1-tk-luc reporter, luminescence; % of Δ7-dafachronic acid response | activation, % at 6.8 µM | 3,400 tested, 61% active;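 active = mean activation across triplicate tests above the threshold derived from the earlier primary screen, cut at about 5.5% in these data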;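 note: 0% = DMSO only wells and 100% = 3 µM Δ7-dafachronic acid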
* hit, by the source's call; . = no result given. Hits are enriched below; roughly 5.7% of the tested compounds scored in any of these assays.

SMILES | DAX1 inh-1 | DAX1 inh-2 | hcDAF12 agonist | hgDAF12 agonist | AHR act | ssDAF12 agonist | LXRb hcDAF ctr | hcDAF12 conf
O=c1c(=Nc2ccccc2O)c(=O)c2ccccc12 | -1.1 | -0.2 | 8.3* | -0.2 | 2.5 | -0.9 | 0.7 | 5.4
OCc1ccccc1Cn1ccnc1 | -1.2 | 0.6 | 0.0 | 0.7 | . | -1.8 | . | .
Cc1ccc(NC(=O)COC(=O)/C=C/c2cccc(Cl)c2)cc1S(=O)(=O)N1CCOCC1 | 0.2 | 0.5 | 8.7* | 0.4 | -1.0 | -0.1 | -0.3 | -0.1
Cn1c(=O)c(-c2cc(Br)ccc2N)nc2ccccc21 | 2.1 | 1.0 | 10.9* | 6.0 | 46.7 | 1.2* | 0.8 | 12.5*
COC(=O)c1cn(CCOc2ccccc2)c2ccccc12 | 1.0 | 1.2 | 6.7* | 5.9 | 3.4 | 1.3* | 0.2 | 3.2
CN1CCN(c2ccc(C(=O)c3ccc(F)cc3)cc2)CC1 | 1.9 | 1.9 | 8.9* | 12.4* | 10.5 | -0.5 | 0.7 | 4.7
N#Cc1c(-c2cccc(Br)c2)cc(-c2cccnc2)nc1N | -0.2 | -0.7 | -1.9 | 1.8 | 23.1 | -1.5 | . | .
CCc1ccc(-c2cn(C3CCCCC3)c(=S)[nH]2)cc1 | 0.8 | 0.2 | 10.6* | 7.4 | 62.5* | -0.1 | 0.1 | 1.3
Nc1ccccc1C(=O)N(Cc1ccccc1)Cc1ccccc1 | -1.1 | -0.6 | 0.4 | -0.8 | -0.4 | -0.5 | . | .
CCOC(=O)c1nn(-c2ccc(C)cc2)cc1C(=O)c1ccccc1 | 3.2 | 2.8 | 6.9* | 12.5* | 1.3 | -0.4 | 1.0 | 5.7*
COC(=O)C1CCN(c2nc3ccccc3nc2C(C#N)C(=O)NCCc2ccccc2)CC1 (configuration not stated) | 0.4 | 0.3 | 8.2* | -0.8 | 15.5 | -0.2 | -0.3 | 3.7
Cn1nnnc1SCc1nc2ccccc2s1 | 1.2 | 2.1 | 8.7* | 5.0 | 16.4 | 2.1* | 0.0 | 8.5*
N#CC(c1ccccc1O)N1N=C(c2ccccc2)CC1c1ccccc1 (configuration not stated) | 1.2 | 4.0 | 9.2* | 7.8 | 17.4 | 1.6* | 0.6 | 7.3*
CC1(C)CC(N2CCC(=O)N(C3CC(C)(C)NC(C)(C)C3)C2)CC(C)(C)N1 | 0.7 | -0.9 | 0.9 | -0.4 | 0.7 | -0.7 | . | .
O=C(NCCc1c[nH]c2ccccc12)c1cnccn1 | 0.1 | 0.5 | 6.7* | 2.7 | 21.1 | 3.4* | -0.1 | 3.8
Brc1ccc(-c2nc(N/N=C/c3cccnc3)c3ccccc3n2)cc1 | 1.2 | 0.7 | 11.0* | 13.1* | 42.6 | 1.6* | 1.6 | 13.8*
Cc1ccc(C)c(S(=O)(=O)NC(C)C(=O)NCc2ccccn2)c1 (configuration not stated) | -0.5 | 0.2 | 0.3 | 0.1 | 0.6 | -1.4 | . | .
CCOC(=O)c1c(C)[nH]c(C(=O)OCC(=O)NCc2ccccc2)c1C | 0.3 | -0.6 | -0.7 | 3.0 | 31.9 | -1.4 | . | .
COc1cccc(/C=N/Nc2nnc3c(n2)[nH]c2ccccc23)c1OC | -0.5 | 0.7 | 7.1* | 1.0 | 27.6 | -0.7 | 0.2 | 3.5
O=C(COc1ccccc1[N+](=O)[O-])N/N=C/c1ccc(O)cc1 | 0.1 | 1.5 | 0.1 | 3.2 | 0.0 | -0.6 | . | .
CCc1ccc(OCc2nc(-c3ccccn3)no2)c(Br)c1 | 7.1* | -1.4 | 7.7* | 8.4 | -6.3 | 1.0* | 1.5 | 6.4*
O=C(Nc1ccc(F)c([N+](=O)[O-])c1)C(=O)c1c(O)[nH]c2ccccc12 | -0.4 | 3.6 | 6.9* | 1.5 | 12.5 | 0.4 | 0.1 | 3.7
CCCS(=O)(=O)n1nc(-c2ccccc2)cc1N | 0.8 | -0.4 | 9.9* | 0.8 | 9.3 | -1.3 | -0.1 | 2.0
S=C(Nc1ccc(Br)cc1)N1CCCC1 | 0.5 | 1.0 | 7.4* | 0.9 | 4.3 | -1.6 | -0.1 | 2.4
CCOC(=O)N1CCN(C(=O)/C(=C/c2ccccc2OC)NC(=O)c2ccccc2)CC1 | 0.0 | -1.2 | -1.8 | 1.2 | -0.8 | -1.1 | . | .
SMILES | DAX1 inh-1 | DAX1 inh-2 | hcDAF12 agonist | hgDAF12 agonist | AHR act | ssDAF12 agonist | LXRb hcDAF ctr | hcDAF12 conf
Clc1ccc(NCc2cccnc2)cc1 | -0.1 | 0.7 | -2.1 | 0.3 | 23.5 | -1.3 | . | .
O=C(COc1ccc2ccccc2c1Br)Nc1ccncc1 | -3.3 | -1.8 | -2.9 | -1.8 | 12.6 | -1.2 | . | .
O=C(Cc1nnc(NC(=O)c2ccccc2)s1)N/N=C/c1ccco1 | 0.9 | -1.2 | 7.5* | 2.4 | 114.6* | 1.3* | -0.2 | 0.4
CC(=O)c1nc2ccccc2n1S(=O)(=O)c1ccc(Cl)cc1 | 1.0 | -0.4 | 0.5 | -1.9 | 0.1 | -0.9 | . | .
Cc1ccc(C2N=C(N)Nc3nc4ccccc4n32)cc1 (configuration not stated) | -0.3 | 1.6 | -0.2 | -2.9 | 0.5 | -1.3 | . | .
Cc1[nH]n(-c2ccccc2)c(=O)c1N=Nc1ccccc1O | 0.4 | -2.6 | 0.6 | -4.2 | . | 0.6 | . | .
CCCCNC(=O)c1cc2c(=O)n3cccc(C)c3nc2s1 | -0.2 | -0.2 | -3.2 | -1.7 | 0.3 | -1.1 | . | .
C=CCn1ccc2c([N+](=O)[O-])cccc2c1=O | 0.2 | -0.3 | -0.2 | -0.5 | -0.4 | -1.4 | . | .
Cc1ccc2cc(N)ccc2n1 | 0.6 | -0.1 | 1.4 | -3.0 | . | -1.1 | . | .
Cc1ccc(-c2nc(NCCCN(C)C)c3ccccc3n2)cc1 | 2.7 | 4.0 | 8.3* | 10.9* | . | -0.1 | 0.1 | 11.4*
CCN(CC)c1ccc(/C=N/NC(=O)c2ccccn2)cc1 | 1.3 | 3.8 | 6.8* | 11.1* | 25.7 | 0.8 | 1.3 | 7.1*
O=S(=O)(c1ccc(S(=O)(=O)N2CCC3(CC2)OCCO3)cc1)N1CCCC1 | 1.2 | 1.0 | -1.1 | -3.0 | -1.3 | -1.1 | . | .
Cc1occc1C(=O)N/N=C/c1c(O)ccc2ccccc12 | -2.1 | -1.6 | -0.3 | -4.8 | 38.1 | -1.5 | . | .
COc1cccc(NC(=O)CN(C)C(=O)c2ccc(N3CCCCC3)c([N+](=O)[O-])c2)c1 | -1.8 | -1.3 | 0.2 | -1.0 | 0.2 | -1.1 | . | .
CCCNC(=O)c1ccc2c(=O)n3c(-c4ccc(C)cc4)csc3nc2c1 | -0.4 | -0.2 | -1.2 | -0.9 | 5.3 | -1.1 | . | .
CC(C)Cn1c(-c2cccs2)nc2ccccc21 | -0.5 | -1.9 | -0.5 | 1.9 | 2.5 | -0.6 | . | .
Nc1c(C(=O)c2ccccc2)sc2c1c(=O)[nH]c(=O)n2-c1ccccc1 | -1.7 | -1.2 | -1.6 | -0.3 | -0.2 | -1.7 | . | .
COC(=O)C(Cc1c[nH]c2ccccc12)NC(=O)c1cncc(Br)c1 (configuration not stated) | -0.4 | 1.0 | 5.2 | 0.8 | 44.4 | 0.0 | . | .
COC(=O)c1c(NC(=O)CSc2nnc(-c3ccco3)n2Cc2ccccc2)sc(C)c1C | -0.3 | -0.6 | -2.0 | -1.9 | -0.1 | -1.6 | . | .
CCN(CC)S(=O)(=O)c1ccc(S(=O)(=O)NCC2CCCO2)cc1 (configuration not stated) | -0.4 | -0.2 | -0.9 | -0.8 | -0.7 | -1.8 | . | .
